Results taken from PubChem BioAssay (Tox21).
Where “and” joins values, the source holds several entries; their conditions need not be identical. Equal entries are not always repeated. Results filed as inconclusive are left out. Where a call stands in place of a potency, no number is given. Some compounds were tested as several samples or in several runs, with calls that do not always agree. Calls of active or inactive are those of the source. The call rests on the fitted dose curve; in most records, active means well fitted curve in the direction sought with a large enough effect in the repeat runs; inconclusive means weak or mixed curves; inactive means no such curve, though single readings can be large; an effect the other way counts as inactive or inconclusive.

Assays:
[1] = A CellTox Green Cytotoxicity Assay to monitor cytotoxicity in HEK293 cells - 40 hour (AID 1224871); further: nearly all actives have a fitted effect of over 45% in size
Procedure, shortened: (§1)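 Nonlytic real-time cytotoxicity: HEK293 + CellTox Green reagent plated, 5 h preincubation, pintool compound addition (23 nL in DMSO), 37 C for 40 h, fluorescence measured at successive time points.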

[2] = qHTS RealTime-Glo MT Cell Viability Assay in HepG2 cells - 8 hour (AID 1224873); further: nearly all actives have a fitted effect of over 55% in size
Procedure, shortened: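 HepG2 cells mixed with RealTime-Glo MT reagents (NanoLuc plus cell-permeant prosubstrate) were seeded at 600 cells/well, incubated 5 h at 37 C/5% CO2, then pinned with compounds in DMSO; nonlytic luminescence tracked viability during 40 h treatment.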

[3] = qHTS RealTime-Glo MT Cell Viability Assay in HEK293 cells - 40 hour (AID 1224874); conditions: RealTime-Glo luminescence; max response: stronger effect = lower value; further: nearly all actives have a fitted effect of over 50% in size; further: potency means the concentration at half of the fitted maximal effect
Procedure, shortened: (§2)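 Cells were seeded together with NanoLuc luciferase and a prosubstrate that viable cells reduce to a luciferase substrate. After a 5 h incubation at 37 C/5% CO2, compounds were added and luminescence was measured repeatedly during 40 h of treatment.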

[4] = A CellTox Green Cytotoxicity Assay to monitor cytotoxicity in HepG2 cells - 16 hour (AID 1224876); further: nearly all actives have a fitted effect of over 45% in size
Procedure, shortened: (§3)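 Read-out is fluorescence of a cyanine dye excluded from live cells that stains DNA of dead HepG2 cells, with signal proportional to cytotoxicity. Plates were read at 0, 8, 16, 24, 32 and 40 h after compound addition.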

[5] = qHTS RealTime-Glo MT Cell Viability Assay in HepG2 cells - 32 hour (AID 1224877); further: nearly all actives have a fitted effect of over 55% in size
Procedure, shortened: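 Viability was tracked continuously by NanoLuc luminescence from prosubstrate reduced by living HepG2 cells, at successive time points over 40 h of compound exposure. Cells with reagent were preincubated 5 h at 37 °C before compound addition.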

[6] = A CellTox Green Cytotoxicity Assay to monitor cytotoxicity in HepG2 cells - 24 hour (AID 1224878); further: nearly all actives have a fitted effect of over 45% in size; further: potency means the concentration at half of the fitted maximal effect
Procedure, shortened: as §3

[7] = A CellTox Green Cytotoxicity Assay to monitor cytotoxicity in HepG2 cells - 40 hour (AID 1224879); further: nearly all actives have a fitted effect of over 40% in size
Procedure, shortened: as §3

[8] = qHTS RealTime-Glo MT Cell Viability Assay in HEK293 cells - 0 hour (AID 1224880); further: top concentration of the series differs between compounds; nearly all actives have a fitted effect of over 45% in size
Procedure, shortened: as §2

[9] = A CellTox Green Cytotoxicity Assay to monitor cytotoxicity in HEK293 cells - 24 hour (AID 1224875)
Procedure, shortened: as §1

SMILES: N[C@@H](Cc1c[nH]c2ccc(O)cc12)C(=O)O
- Potency [1]: inactive
- outcome [2]: inactive
- max response [3]: 3.87% (inactive) and 1.98% (inactive)
- Potency [4]: inactive
- outcome [5]: inactive
- Potency [6]: inactive
- Potency [7]: inactive
- Potency [8]: inactive

SMILES: CO[C@H]1C=CO[C@@]2(C)Oc3c(C)c(O)c4c(O)c(c(/C=N/N5CCN(C)CC5)c(O)c4c3C2=O)NC(=O)/C(C)=C\C=C[C@H](C)[C@H](O)[C@@H](C)[C@@H](O)[C@@H](C)[C@H](OC(C)=O)[C@@H]1C
- Potency [1]: inactive
- Potency [3]: 22 µM (active) and 15.7 µM (active)
- Potency [9]: inactive
- Potency [4]: inactive
- outcome [5]: inactive
- Potency [6]: inactive
- Potency [7]: inactive
- Potency [8]: inactive

SMILES: Nc1ccc(N=Nc2ccccc2)c(N)n1
- Potency [1]: inactive
- outcome [2]: inactive
- Potency [3]: 24.7 µM (active) and 24.5 µM (active)
- Potency [4]: inactive
- outcome [5]: inactive
- Potency [6]: 34.9 µM (active) and 17.4 µM (active)
- Potency [8]: inactive

SMILES: O=C(O)Cc1cccc2ccccc12
- Potency [1]: inactive
- outcome [2]: inactive
- max response [3]: 0.279% (inactive) and 2.27% (inactive) and -0.352% (inactive)
- Potency [4]: inactive
- outcome [5]: inactive
- Potency [6]: inactive
- Potency [8]: inactive

SMILES: COc1cc(O)c(C(=O)c2ccccc2)cc1S(=O)(=O)O
- Potency [1]: inactive
- outcome [2]: inactive
- max response [3]: 0.237% (inactive) and 12.7% (inactive) and -17.6% (inactive)
- Potency [4]: inactive
- outcome [5]: inactive
- Potency [6]: inactive
- Potency [7]: inactive
- Potency [8]: inactive

SMILES: c1ccc2[nH]c(-c3cscn3)nc2c1
- Potency [1]: inactive
- outcome [2]: inactive
- max response [3]: -21.8% (inactive)
- Potency [4]: inactive
- outcome [5]: inactive
- Potency [6]: inactive
- Potency [7]: inactive
- Potency [8]: inactive

SMILES: COC(=O)c1ccc(O)cc1
- Potency [1]: inactive
- Potency [9]: inactive
- Potency [4]: inactive
- Potency [6]: inactive
- Potency [7]: inactive

SMILES: CCCCOCCOCCOC(C)=O
- Potency [1]: inactive
- outcome [2]: inactive
- max response [3]: 7.04% (inactive) and 1.04% (inactive)
- Potency [9]: inactive
- Potency [4]: inactive
- outcome [5]: inactive
- Potency [6]: inactive
- Potency [8]: inactive

SMILES: COC(=O)C1CCC(C(=O)OC)CC1 (configuration not stated)
- Potency [1]: inactive
- outcome [2]: inactive
- max response [3]: 7.05% (inactive) and -2.3% (inactive) and 3.36% (inactive)
- Potency [9]: inactive
- Potency [4]: inactive
- outcome [5]: inactive
- Potency [6]: inactive
- Potency [8]: inactive

SMILES: COC1=CC(=O)C[C@@H](C)[C@]12Oc1c(Cl)c(OC)cc(OC)c1C2=O
- Potency [1]: inactive
- outcome [2]: inactive
- max response [3]: -25.7% (inactive)
- Potency [4]: inactive
- outcome [5]: inactive
- Potency [6]: 38.6 µM (active) and inactive
- Potency [8]: inactive

SMILES: NC(=O)OCC(COC(N)=O)c1ccccc1
- Potency [1]: inactive
- outcome [2]: inactive
- max response [3]: 1.64% (inactive) and -0.593% (inactive)
- Potency [9]: inactive
- Potency [4]: inactive
- outcome [5]: inactive
- Potency [6]: inactive
- Potency [8]: inactive

SMILES: Cc1c(N(C)C)c(=O)n(-c2ccccc2)n1C
- Potency [1]: inactive
- outcome [2]: inactive
- max response [3]: 8.84% (inactive) and 0.672% (inactive) and 6.67% (inactive)
- Potency [4]: inactive
- outcome [5]: inactive
- Potency [6]: inactive
- Potency [8]: inactive

SMILES: O=C1CCCCCN1
- Potency [1]: inactive
- outcome [2]: inactive
- max response [3]: -1.34% (inactive) and -3.41% (inactive)
- Potency [4]: inactive
- outcome [5]: inactive
- Potency [6]: inactive
- Potency [7]: inactive
- Potency [8]: inactive
